# Screens deposited in PubChem BioAssay by several laboratories.
# PrPC surface inh: inhibitors of human cell surface prion protein PrPC, primary screen, cell-based, TR-FRET | Major prion protein (Homo sapiens), P04156 | TR-FRET read-out | inhibition, % at 13.8 µM | 0.43% of 370,000 active | AID 720596, 2013; in the data active means inhibition above about 24%
# MazF activator: activators of E. coli MazEF toxin-antitoxin RNase, primary screen, biochemical, fluorescence, uHTS. activation, % at 20 µM. AID 504720, 2011. Endoribonuclease toxin MazF (Escherichia coli (strain K12)), P0AE70. 0.32% of 350,000 active. FAM/BHQ RNA-DNA oligo cleavage fluorescence, 5 h; in the data active means activation above about 50%
# Target sequence (P0AE70 whole entry, looked up): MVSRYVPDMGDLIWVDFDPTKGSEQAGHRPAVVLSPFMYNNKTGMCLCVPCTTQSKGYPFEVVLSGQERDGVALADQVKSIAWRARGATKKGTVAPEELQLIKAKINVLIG
# Mtb hypoxia inh: PubChem AID 1159583; M. tuberculosis hypoxia-regulated fluorescent reporter, fluorescence; fluorescence inhibition, % (no concentration beside the values); 0.1% of 300,000 active; in the data active means fluorescence inhibition mostly above about 23%, no sharp cut-off; inactive means mostly below about 17%
# DUSP3 inh: VHR1 phosphatase inhibitors, primary screen, biochemical, absorbance, uHTS; recombinant VHR phosphatase, pNPP absorbance; Dual specificity protein phosphatase 3 (Homo sapiens), P51452; inhibition, % at 13.3 µM; 0.52% of 290,000 active; in the data active means inhibition above about 50%
# Target sequence (P51452 whole entry, looked up): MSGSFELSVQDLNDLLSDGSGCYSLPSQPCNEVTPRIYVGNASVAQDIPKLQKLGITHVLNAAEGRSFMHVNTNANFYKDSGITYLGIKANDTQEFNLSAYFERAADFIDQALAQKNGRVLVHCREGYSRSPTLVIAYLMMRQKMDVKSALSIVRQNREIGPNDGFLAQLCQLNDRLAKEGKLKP
# SARS 3CLpro inh: SARS-CoV 3CLpro protease inhibitors, primary screen, biochemical, quenched FRET. recombinant SARS-CoV 3CLpro, quenched FRET peptide cleavage. inhibition, % at 6 µM. 0.14% of 290,000 active; in the data active means inhibition above about 12%
# PrP 5UTR inh: inhibition of PrP 5' UTR reporter expression | cell-based PrP 5' UTR mRNA reporter, plate reader | inhibition, % (no concentration beside the values) | 0.35% of 340,000 active | AID 488862, 2010; in the data active means inhibition above about 52%
# PrP UTR cherry: prion 5' UTR mRNA inhibition, cherry-pick retest. cell-based prion protein 5' UTR reporter, plate reader. inhibition, % at 2.5 µM. 48% of 1,100 active. shares compounds with PrP 5UTR inh. AID 504592, 2011; in the data active means inhibition above about 54%; inconclusive means no clear call, values can overlap the other calls
# Numbers stand for hits; – = inactive; ? = inconclusive; · = not tested or not shown. Compounds with a hit are over-represented: about 1.5% of the library has one in this group of screens.
SMILES,PrPC surface inh,MazF activator,Mtb hypoxia inh,DUSP3 inh,SARS 3CLpro inh,PrP 5UTR inh,PrP UTR cherry
O=[N+]([O-])c1ccc(O)c(/C=N/Nc2ccccn2)c1,–,–,·,–,–,54,58
CCN(CC)Cc1cc(C(C)(C)C)cc(N2CCOCC2)c1O,–,–,–,·,·,73.1,–
Cc1nn(CCc2nn[nH]n2)c2nc(-c3ccc(C4CCCCC4)cc3)cc(C(F)(F)F)c12,–,–,–,–,–,63,–
Cc1ccc(CN2C(=O)S/C(=C\c3ccccc3OCC(=O)O)C2=O)cc1,–,–,–,–,–,81.4,–
OCC(O)C=NNc1nc(Nc2ccccc2)nc(Nc2ccccc2)n1 (stereo unspecified),·,·,–,·,·,·,·
CC(=O)Nc1ccc(Nc2cc(C)nc3c(-c4ccccc4)cnn23)cc1,–,–,–,–,–,60,–
O=C(NN1C(=O)C2C3C=CC(C4CC34)C2C1=O)c1ccc(Br)cc1 (stereo unspecified),–,–,–,–,–,58.1,67.6
CC(C)OCC1Cn2c(nc3c2c(=O)n(C)c(=O)n3C)O1 (stereo unspecified),–,–,–,–,–,–,·
O=C(NCc1ccncc1)C(=O)NN=Cc1ccccn1,·,·,–,·,·,·,·
O=C(NN=Cc1cc(Br)ccc1O)c1ccncc1,·,·,–,·,·,·,·
CCCOc1ccc2cc(-c3ccccn3)c(=O)oc2c1,–,–,–,–,–,78,57
CN1CCN(c2ccc([N+](=O)[O-])c3no[n+]([O-])c23)CC1,–,–,–,–,–,79,86
CCN1C(=O)/C(=C2\Sc3ccccc3N2CC)OC1=S,–,–,·,–,–,–,·
COc1ccc(OC)c2[nH]c(=O)c(CCNC(=O)COc3ccccc3)cc12,–,–,·,–,–,56.7,–
COc1ccccc1C=NNC(=O)CSc1cc(C)nc2ccccc12,·,·,–,·,·,·,·
CCN1C(=O)C2C(c3ccc(-c4ccc(Cl)c(Cl)c4)c(OC)c3)N3CCC[C@@]3(C(=O)OC)C2C1=O (stereo partly specified),·,·,–,·,·,·,·
COc1ccc(N/N=C(/C#N)S(=O)(=O)c2nsc(C)c2C#N)cc1,–,–,·,–,–,–,·
Nc1n[nH]c(N)c1N=Nc1ccccc1F,–,–,–,–,–,–,·
CCOC(=O)N1CCN(C(=O)C(CC)n2nc(C)c3sc4ccccc4c3c2=O)CC1 (stereo unspecified),–,–,–,–,–,81.3,–
CNCC1Oc2ccc(NC(=O)Nc3ccc4c(c3)OCO4)cc2C(=O)N(C(C)CO)CC1C (stereo unspecified),·,·,–,·,·,·,·
Cc1nn(-c2ccc(F)cc2)c(Cl)c1C=NNC(=O)c1cccs1,·,·,–,·,·,·,·
COc1ccc(-[n+]2c(C)cc(/C=C3\Sc4ccccc4N3C)cc2C)cc1,–,·,·,–,–,65.9,?
COC(=O)c1ccc(Cl)cc1NC(=O)C=Cc1ccc(C)o1,·,·,–,·,·,·,·
Brc1ccc(N=Nc2ccc3ccccc3n2)cc1,–,–,–,–,–,82,80
CCOC(=O)c1cnc2c(-c3ccccc3)c(-c3ccccc3)nn2c1C,–,–,–,–,–,–,·
SMILES,PrPC surface inh,MazF activator,Mtb hypoxia inh,DUSP3 inh,SARS 3CLpro inh,PrP 5UTR inh,PrP UTR cherry
CCN(CCCl)c1cc(CN(C)C)cc(NC(=O)c2ccc(C(=O)Nc3cc(CN(C)C)cc(N(CC)CCCl)c3)cc2)c1,–,–,·,·,·,95.1,90.7
C#CCNC(=O)C1=CC(c2ccc(C(F)(F)F)cc2)CC(OCc2ccc(CO)cc2)O1 (stereo unspecified),·,·,–,·,·,·,·
Cc1ccc(N2C(=O)C(=Cc3ccco3)SC2=S)cc1,·,·,–,·,·,·,·
CC(NC(=O)c1[nH]cnc1C(=O)Nc1ccc(CNC(=O)OC(C)(C)C)cc1)C(=O)OC(C)(C)C (stereo unspecified),·,·,–,·,·,·,·
O=C(NCc1ccccc1Cl)c1ccc[nH]1,–,–,–,–,–,77,–
COc1ccc(-c2cc(-c3cccs3)c(C#N)c(SCC(=O)NCc3ccco3)n2)cc1,·,–,–,–,–,68,86
CC(C)c1ccc(/C=N/Nc2ccc(C(=O)O)cc2)cc1,–,–,·,–,–,63,–
COc1ccccc1-[n+]1c(C)cc(/C=C2\Sc3ccccc3N2C)cc1C,–,–,·,–,–,70.4,–
N=c1c2c(n(Cc3ccc(Br)cc3)c3c1CCC3)CCCC2,–,–,–,–,–,–,·
Cc1cc(N)n2ncc(-c3ccccc3)c2n1,–,–,–,–,–,–,·
CN1CCN(c2ccc([N+](=O)[O-])cc2C=NNC(=O)c2ccc(F)cc2)CC1,·,·,–,·,·,·,·
NC(CSC(c1ccccc1)(c1ccccc1)c1ccccc1)C(=O)O (stereo unspecified),–,–,·,·,·,–,·
Clc1ccccc1C=NNC1=Nc2cccc3cccc1c23,·,·,–,·,·,·,·
CC(=O)O[C@H]1C(=O)[C@@]2(C)C([C@H](OC(=O)c3ccccc3)[C@]3(O)C[C@H](OC(=O)[C@H](O)[C@@H](NC(=O)c4ccccc4)c4ccccc4)C(C)=C1C3(C)C)[C@]1(OC(C)=O)CO[C@@H]1C[C@H]2O (stereo partly specified),–,–,·,–,–,56,68
O=c1oc2ccccc2c2c1cnc1ccccc12,–,–,–,·,·,64,–
O=C(/C=C/c1cccs1)Nc1ccc(Br)cn1,–,–,–,–,–,60.9,84.4
Nc1cc(C(Cl)=C(Cl)Cl)c(S(N)(=O)=O)cc1S(N)(=O)=O,–,–,–,·,·,64,–
NC(=NOC(=O)c1ccccc1Br)c1ccc([N+](=O)[O-])cc1,·,·,–,·,·,·,·
C=C(C)C1CC=C(C)C(=NNC(=O)c2ccc(NC(=O)c3cccc(C)c3)cc2)C1 (stereo unspecified),·,·,–,·,·,·,·
Clc1ccc(CON=C2CCCc3nonc32)c(Cl)c1,·,·,–,·,·,·,·
COc1ccccc1NC(=S)N(Cc1ccccc1)Cc1cccs1,–,–,–,–,–,67,–
Cc1nnc(-c2cccc(Br)c2)c2cn(-c3ccc(Br)cc3)nc12,–,–,–,–,–,–,·
CCOc1ccccc1C=Nn1c(COc2ccccc2)n[nH]c1=S,·,·,–,·,·,·,·
CCN1C=C(C(=O)c2ccccc2)C(=O)CC1,–,–,–,·,·,60.5,–
Cc1ccc(/C=C/C(=O)Nc2nccs2)o1,–,–,–,–,–,–,·
SMILES,PrPC surface inh,MazF activator,Mtb hypoxia inh,DUSP3 inh,SARS 3CLpro inh,PrP 5UTR inh,PrP UTR cherry
COc1cccc(OC)c1C(=O)N1CCN(S(=O)(=O)c2ccccc2)CC1,–,–,·,–,–,–,·
CC1(C(=O)N2CCC(CO)(Cc3cccc(C(F)(F)F)c3)CC2)CC1,–,–,–,–,–,–,·
COc1ccc(CC(=O)NNC2=Nc3cccc4cccc2c34)cc1,–,–,·,–,–,–,·
C(=Nn1cnnc1)c1ccccn1,·,·,–,·,·,·,·
CCCCN1CCC2C=CCC(C(=O)NCCc3ccccc3)C2C1=O (stereo unspecified),·,·,–,·,·,·,·
CCC(CC)CN1C(Nc2ccccc2)=NCC1C (stereo unspecified),·,·,–,·,·,·,·
